This passage reports inhibition results from PubChem BioAssay.

A number with no mark means an inactive call. The source made the active and inactive calls.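 Rule for the calls: active = inhibition at or above 50% relative to wild type and mutant plate controls; inactive = inhibition below 50%.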

The nature of this test: inhibitors of Chlamydomonas gravitaxis, primary screen, whole organism, Chlamydomonas reinhardtii, WT vs cilia-less mutant, absorbance, 96-well (AID 463189).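 Note: 0% = wild type cc124 cells in DMSO and 100% = ciliumless bld1 mutant cells.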 The note with it: OD600 absorbance, 2 days, at 10 µM, stronger effect = higher value.
As for `CCC(C)N(C)C(=O)c1cc2ccccc2c(-c2ccccc2Cl)n1` (stereo unspecified), the inhibition is 2.31%. For `Brc1ccc([C@H]2CN3CCSC3=N2)cc1` the value was 123% (active); for `Cn1c(=O)c2[nH]c(C3CCCC3)nc2n(C)c1=O`, -2.05%; for `Cn1cc(C2=C(c3ccc(Cl)cc3Cl)C(=O)NC2=O)c2ccccc21`, -0.155%.

For the compound `Cn1cc(C(=O)OCC2CCN(CCNS(C)(=O)=O)CC2)c2ccccc21`, the inhibition was 6.02%. For `FC(F)(F)c1ccccc1-n1ccnc1` the value was 2.41%; for `O=S(=O)(O)C1CCNCC1`, 1.98%. On to `C=CCN1CCc2c(cc(O)c(O)c2Br)[C@@H](c2ccccc2)C1`, for which the inhibition is 0.67%. With `O=c1cc(-c2ccc(O)cc2)oc2cc(O)cc(O)c12` the figure was 14.8%.

As to `CN1CCN(C2Cc3ccccc3Sc3ccc(Cl)cc32)CC1` (stereo unspecified), the inhibition was 30.5%. For `Fc1ccc(CN(C2=NCCN2)c2c(Cl)cccc2Cl)cc1` the value was -0.588%; for `O=C(O)c1cc(=O)c2c(Cl)cc(Cl)cc2[nH]1`, 2.38%; for `Cn1cnc2c(NC3CCCC3)ncnc21`, 0.556%. With `N[C@H]1CONC1=O` the figure was 6.36%. For `CC(C)NC[C@H](O)COc1cccc2ccccc12` the value was 8.72%. Consider `O=c1[nH]c(=O)n([C@H]2C[C@H](O)[C@@H](CO)O2)cc1/C=C/Br`, for which the inhibition was 6.74%. In the case of `OCCN1CCN(CC/C=C2/c3ccccc3Sc3ccc(C(F)(F)F)cc32)CC1`, the inhibition was 15.6%. For `COc1cc2ncnc(Nc3cccc(Cl)c3)c2cc1OC` the value was -7.15%; for `CCCCCCN(CCCCCC)C(=O)Cc1c(-c2ccc(F)cc2)[nH]c2ccccc12`, 8.52%.

Take `C[N+](C)(C)CC=O`: the inhibition was 5.9%. For `CCCCS(=N)(=O)CC[C@H](N)C(=O)O` (stereo partly specified), the inhibition is -0.592%.

For orientation: inhibition means the change of the read-out against control, counted positive when it falls.
